Screening results from PubChem.
SMN2 splice up: SMN2 splice variant enhancement | HEK293 SMN2-luciferase splicing reporter, luminescence, 30-36 h | Potency, µM (series often up to 46.1 µM), for the others: at the top dose activity change, positive = activation, usual class: activators | 210,000 compounds, 2.8% hits; further: % of control where 0% means no effect; nearly all actives have a fitted effect of over 55% in size
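qHTS luciferase splicing reporter: luminescence rises when SMN2 exon 7 is included in transfected HEK293 cells. Compound exposure lasted 30-36 h at 37C, with 4.5 mM final sodium butyrate as control, followed by a ONE-Glo read.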
KinaseGlo FLuc: Kinase-Glo luciferase inhibition (counter-screen); AID 1379; Q27757; 200,000 compounds, 0.28% hits; Potency, µM (highest dose often 38.3 µM), inactives show at the highest dose activity change, negative = inhibition, most hits filed as inhibitors; Kinase-Glo luciferase, ATP luminescence, 8 min; further: on the % scale 0 is the no-effect control and ±100 the full control effect; nearly all actives have a fitted effect of over 60% in size
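Light output from Kinase-Glo luciferase with luciferin and 10 uM ATP in 50 mM imidazole pH 7.2, KCl, MgCl2, Tween 20, BSA; compound pin-delivered, 8-min ambient incubation, then luminescence read.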
Rab9 prom act: activates the Rab9 promoter | Huh7 Rab9 promoter-luciferase reporter, luminescence, 24 h | Potency, µM (highest dose often 9.22 µM), for the others: at the top dose activation, negative = inhibition, usual class: activators | 320,000 compounds, 2.8% hits | AID 485297; further: % of control where 0% means no effect; nearly all actives have a fitted effect of over 60% in size
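Quantitative HTS format; Huh7 Rab9-luciferase reporter cells (1500/well) receive compound 2 h post-plating, incubate 24 h at 37 °C, then get luciferase reagent for 10 min before luminescence reading.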
ELG1 genotox: inducers of genotoxicity in HEK293T ELG1-luciferase cells. HEK293T ELG1-luciferase reporter, luminescence, 16 h. Potency, µM (top dose mostly 46 µM), inactives show at the top dose activity change, positive = activation, usual class: activators. 330,000 compounds, 1.3% hits. AID 504466; further: % of control where 0% means no effect; nearly all actives have a fitted effect of over 60% in size
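Luminescence read-out: rising ELG1-luciferase signal, reflecting elevated ELG1 protein under genetic stress, flags genotoxic compounds. Cells were treated for 16 hr at 37 °C before ONE-Glo detection.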
NPC1 prom act: activates the NPC1 promoter. Huh7 NPC1 promoter luciferase reporter, 24 h. AID 485313. 320,000 compounds, 2.4% hits. Potency, µM (doses to about 9.22 µM), inactives show top-dose activation, most hits filed as activators; further: % of control where 0% means no effect; nearly all actives have a fitted effect of over 60% in size
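In 1536-well qHTS, Huh7 cells harboring an NPC1 promoter–luciferase construct received compound for 24 h; activation was quantified by luminescence following luciferase reagent addition.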
FLuc counter: counter-screen for miR-21 project: firefly luciferase inhibitors or activators; P08659; purified FLuc, Km substrates, luminescence inhibition; Potency, µM (titrated, usually from 57.5 µM), for inactives: at the top dose activity change, negative = inhibition, hits mostly inhibitors; 360,000 compounds, 6.9% hits;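 further: plate controls were vehicle for no effect and reference inhibitor for full effect; nearly all actives have a fitted effect of over 55% in size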
Target sequence (P08659 whole entry, looked up): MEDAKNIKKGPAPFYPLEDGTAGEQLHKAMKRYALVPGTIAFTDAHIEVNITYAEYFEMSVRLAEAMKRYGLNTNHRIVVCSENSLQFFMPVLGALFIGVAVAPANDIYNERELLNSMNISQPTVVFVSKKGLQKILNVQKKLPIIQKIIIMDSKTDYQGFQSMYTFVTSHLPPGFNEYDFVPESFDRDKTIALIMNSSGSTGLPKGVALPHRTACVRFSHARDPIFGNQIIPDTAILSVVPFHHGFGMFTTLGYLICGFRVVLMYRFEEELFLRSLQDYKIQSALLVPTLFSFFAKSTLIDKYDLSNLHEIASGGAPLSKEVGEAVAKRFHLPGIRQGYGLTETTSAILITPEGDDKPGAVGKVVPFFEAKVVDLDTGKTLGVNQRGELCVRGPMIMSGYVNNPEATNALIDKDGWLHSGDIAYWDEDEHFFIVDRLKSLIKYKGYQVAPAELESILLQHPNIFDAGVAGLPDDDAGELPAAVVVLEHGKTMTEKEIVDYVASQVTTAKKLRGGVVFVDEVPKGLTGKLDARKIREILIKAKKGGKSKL
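Biochemical qHTS of compounds, final roughly 60 µM downward over six points, against 10 nM purified firefly luciferase using Km concentrations of substrates (10 uM D-luciferin, 10 uM ATP) in Tris acetate pH 7.5 buffer; luminescence output.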
* hit, by the source's call; ? = inconclusive; nt = no result shown; [ ] = remark or other dose. Hits are enriched below; roughly 7.5% of the tested compounds scored in any of these assays. The call rests on the fitted dose curve; in most records, active means well fitted curve in the direction sought with a large enough effect; inconclusive means small, poorly fitted or top-dose-only effect, or another doubt; inactive means no such curve, though single readings can be large; an effect the other way counts as inactive or inconclusive. Potency means the concentration at half of the fitted maximal effect.

SMILES | SMN2 splice up | KinaseGlo FLuc | Rab9 prom act | ELG1 genotox | NPC1 prom act | FLuc counter
CCN(CC(=O)Nc1ccc(NC(C)=O)cc1)C(=O)CCN1C(=O)C2CC=CCC2C1=O (stereo not drawn) | nt | nt | 1.7% | -0.9% | -2.6% | -0.6%
Cc1ccc(-c2cc(C(=O)NCC3CCCO3)no2)cc1 (stereo not drawn) | 10µM* | -0.1% | 2.82µM* | ? | 2.51µM* | -16.6%[2.3 µM]
Fc1ccc(-c2cn3cc(Cc4ccccc4Cl)sc3n2)cc1 | 2.24µM* | nt | nt | nt | nt | 0.477µM*
CN(C)c1ccc(CNC(=O)c2ccccc2NC(=O)c2nsc3ccccc23)cc1 | nt | nt | nt | nt | nt | -17.7%
O=C(Nc1ccc(F)cc1)C1CCN(c2nc3ccccc3n3cccc23)CC1 | nt | nt | nt | nt | nt | 3.1%
COc1ccc(S(=O)(=O)N(CC(=O)Nc2cccnc2)c2ccc(C)cc2)cc1OC | -4.3% | nt | nt | nt | nt | -4.8%
CCC(=O)Nc1cc(-c2nc3cc(C)cc(C)c3o2)ccc1C | 11.4% | nt | nt | nt | nt | 1.69µM*
Cc1cc(NS(=O)(=O)c2ccc(NS(=O)(=O)c3ccc(Br)cc3)cc2)no1 | nt | nt | -2.9% | 1.4% | -3.0% | 0.5%
COC(=O)c1ccc(COC(=O)CNC(=O)c2cccs2)cc1 | nt | nt | -0.7% | -1.3% | -2.3% | -18.1%
CCOc1ccc(C(=O)N(Cc2cc(OC)c(OC)c(OC)c2)c2ccccn2)cc1 | nt | nt | nt | nt | nt | 5.8%
COc1cccc2sc(Nc3nc(-c4ccncc4)cs3)nc12 | -5.3% | -0.2% | -7.4% | 6.1% | -29.5% | -15.4%
CCc1ccc2oc(-c3ccc(C)c(NC(=O)Cc4ccccc4)c3)nc2c1 | 23.1% | nt | nt | nt | nt | 4.78µM*
CCOC(=O)c1ccccc1NC(=O)c1cc2ccccc2o1 | nt | nt | ? | -15.3% | -1.8% | ?
Cc1cc(NS(=O)(=O)c2ccc(NC(=O)COc3c(C)cc(Br)cc3C)cc2)no1 | 14.7% | nt | -2.3% | -24.8% | -3.1% | -1.2%
O=C(/C=C/c1ccco1)Nc1cccc2cccnc12 | ? | -4.2% | 25.8% | ? | 25.6% | 15.1µM*
Cc1ccc2nc(C)c(C(=O)N/N=C/c3ccc(C(=O)O)cc3)cc2c1 | nt | -0.8% | ? | 4.6% | -4.1% | 5.36µM*
CCOc1ccccc1NC(=O)c1ccc(NC(=O)c2ccco2)cc1 | -8.2% | 9.0% | -2.4% | 0.5% | 2.9% | -3.0%
Cc1cc(Cl)c2oc(C(=O)N(C)C3CCOC3)c(C)c2c1 (stereo not drawn) | nt | nt | 3.98µM* | ? | ? | 21.3µM*
Cc1ccc(/C=C/c2nnc(-c3ccccc3)o2)cc1 | ? | -13.9% | 1.12µM* | ? | 0.891µM* | 5.36µM*
CC(=O)c1cccc(NC(=O)N2CCC(c3ccc(C)cc3)C2)c1 (stereo not drawn) | nt | nt | 14.6% | 2.6% | ? | 16.9µM*
C=C1SC(=Nc2c(C)cc(C)cc2C)N(C(=O)c2sc3ccccc3c2Cl)C12CCCCC2 | nt | nt | -5.3% | -7.1% | -1.9% | 0.9%
Clc1cnc(N/N=C/c2ccco2)c(Cl)c1 | 5.62µM* | -17.4% | 0.794µM* | ? | 1.41µM* | 10.7µM*
O=C(Nc1ccccc1)Nc1cccc2cccnc12 | 14.1µM* | -6.7% | 23.4% | 6.31µM* | 2.7% | 6.01µM*
O=C(N/N=C/C1CC2C=CC1C2)c1ccccc1O (stereo not drawn) | nt | nt | -9.3% | 0.9% | -0.3% | 21.3µM*
O=C(NN1C(=O)/C(=C/c2cccs2)SC1=S)c1ccccc1 | -6.1% | 3.3% | -4.5% | -1.4% | -1.8% | 0.4%
SMILES | SMN2 splice up | KinaseGlo FLuc | Rab9 prom act | ELG1 genotox | NPC1 prom act | FLuc counter
COc1ccc(N2C(=O)c3ccccc3C2=O)cc1 | 11.0% | -4.7% | -0.4% | 5.4% | -0.1% | ?
CC(C)CN(C(=O)COC(=O)CNC(=O)c1ccccc1)c1c(N)n(Cc2ccccc2)c(=O)[nH]c1=O | nt | nt | -1.6% | -0.8% | 0.2% | 0.2%
Cc1ccc(O)c(NC(=O)c2ccco2)c1 | 15.8µM* | -24.4% | 18.2% | 11.1% | ? | 6.01µM*
Cc1csc2c(N3CCCCC3)ncnc12 | nt | nt | 19.4% | 10.4% | ? | 13.5µM*
CCC(Oc1ccc(C)c(C)c1)C(=O)N1CCCN(C)CC1 (stereo not drawn) | nt | nt | 3.7% | 1.0% | -3.4% | -0.2%
Cc1nc(NC(C)C)c2cnn(CCc3ccccc3)c2n1 | 3.8% | 0.7% | ? | 14.6µM* | 23.6% | ?
COc1ccccc1/C=C(\C#N)C(=O)c1cccn1C | nt | nt | 2.3% | -0.2% | -5.5% | 10.7µM*
CCc1ccc(C2=CC(c3cccc(C)c3)n3c(nc4ccccc43)N2)cc1 (stereo not drawn) | nt | nt | nt | nt | nt | 1.2µM*
Cc1ccc(-c2cc(C(=O)n3cnc4ccccc43)c3ccccc3n2)cc1C | 21.3% | -4.1% | ? | 11.7% | ? | 3.01µM*
Cc1ccccc1OCC(=O)Nc1ccc2c(c1)OCO2 | -8.9% | -10.5% | 7.3% | ? | ? | 13.5µM*
Cc1cccn2cc(-c3cc4ccccc4oc3=O)nc12 | nt | ? | 0.141µM* | 0.82µM* | 0.112µM* | 0.19µM*
COc1ccc(/C=N\NC(=O)c2cccc([N+](=O)[O-])c2)cc1Cn1cc([N+](=O)[O-])cn1 | nt | -1.7% | -3.7% | -9.8% | -2.1% | 0.4%
CCOc1ccccc1C(=O)N/N=C/c1c[nH]c2ccccc12 | -4.1% | 4.0% | 0.4% | 0.4% | -9.1% | ?
COc1ccc(NC(=O)c2noc3c2CCCCC3)cc1 | 7.94µM* | -5.3% | ? | ? | 1.41µM* | 12µM*
O=C(/C=C/c1ccc(F)cc1)N1CCc2ccccc2C1 | nt | nt | 2.51µM* | 16.8% | ? | 10.7µM*
CCCCCCC(=O)c1c(C)[nH]c(C(=O)OCC)c1C | ? | -0.6% | 27.3% | 14.1µM* | 25.9% | ?
Cc1ccc2c(C(=O)N3CCN(c4ccccc4)CC3)cc(-c3cccnc3)nc2c1C | 9.8% | 0.5% | -5.6% | -3.4% | -6.6% | -2.2%
Cc1ccc(S(=O)(=O)N2CCC(C(=O)Nc3cc(C(F)(F)F)ccc3N3CCOCC3)CC2)cc1C | nt | nt | 0.5% | -0.6% | -2.8% | 2.0%
CNc1snc(C)c1C(=O)OCC(=O)c1ccc(OC)c(F)c1 | nt | nt | -13.5% | -2.2% | -6.9% | -8.1%
Cc1ccc(-n2nc(C)c3c(C(=O)NCc4ccccc4)cc(C4CC4)nc32)cc1 | nt | nt | nt | nt | nt | 9.4%
COC(=O)CNC(=O)COC(=O)/C=C/c1ccc2ccccc2n1 | 3.4% | -1.4% | -1.8% | 7.0% | 1.1% | ?
O=C(c1cc(-c2cccc3ccccc23)nc2ccccc12)N1CCN(CCO)CC1 | nt | nt | nt | -3.7% | nt | nt
O=C(CCC(=O)c1ccc(Oc2ccccc2)cc1)Nc1ccc(C(=O)O)cc1 | nt | nt | -0.4% | -0.2% | -0.7% | 19µM*
Oc1ccccc1CNc1ccc2c(c1)OCCO2 | nt | -5.0% | 3.55µM* | ? | 14.4% | 12µM*
CCOC(=O)C1CCN(S(=O)(=O)c2cccc(-c3cn4cc(C)ccc4n3)c2)CC1 | -48.0% | 1.0% | -10.4% | -7.4% | -0.4% | 8.49µM*
